Measured values published in PubChem BioAssay (NCI).
Compounds without any hit were thinned out: in the full panel of roughly 79,000, 15% have a hit. Rule as the data show it: active = growth inhibition above about 70%; inactive = the rest.

Columns and labels:
[1] = NCI Yeast Anticancer Drug Screen. Data for the rad50 strain (AID 155);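 also: 0% = growth of vehicle-only cultures of the same strain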; conditions: S. cerevisiae rad50 strain growth inhibition; at 50.0 µM; stronger effect = higher value
Procedure, shortened: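 DNA repair mutant yeast, compound exposure, growth read-out; inhibition is taken relative to vehicle.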

[2] = NCI Yeast Anticancer Drug Screen. Data for the mec2-1 strain (AID 157); conditions: S. cerevisiae mec2-1 strain, at 50.0 µM, stronger effect = higher value
Procedure, shortened: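 Yeast mec2-1 mutant treated with compound. Readout: growth inhibition vs vehicle controls.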

[3] = NCI Yeast Anticancer Drug Screen. Data for the sgs1 mgt1 strain (AID 161);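 also: 0% = growth of cultures given vehicle only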; conditions: S. cerevisiae sgs1 mgt1 strain, at 50.0 µM, stronger effect = higher value
Procedure, shortened: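 Genetically altered yeast, compound exposure, growth inhibition relative to vehicle.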

[4] = NCI Yeast Anticancer Drug Screen. Data for the cln2 rad14 strain (AID 165);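 also: 0% = growth equal to vehicle treated cultures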; conditions: S. cerevisiae cln2 rad14 strain, at 50.0 µM, stronger effect = higher value
Procedure, shortened: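 cln2 rad14 yeast strain; compound exposure; growth inhibition read vs vehicle controls.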

[5] = NCI Yeast Anticancer Drug Screen. Data for the bub3 strain (AID 167); conditions: S. cerevisiae bub3 mutant strain, at 50.0 µM, stronger effect = higher value
Procedure, shortened: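 In this screen, a yeast mutant lacking normal mitotic checkpoint function is challenged with compound. Relative growth versus vehicle gives the inhibition value.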

[6] = NCI Yeast Anticancer Drug Screen. Data for the mlh1 rad18 strain (AID 175); conditions: S. cerevisiae mlh1 rad18 strain growth inhibition; at 50.0 µM; stronger effect = higher value
Procedure, shortened: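 Yeast w/ defined DNA-repair lesions; compound exposure; growth vs vehicle controls → % inhibition.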

Measured: growth inhibition

Cc1ccc(S(=O)(=O)c2ccc(O)c(C)c2)c(O)c1 (tested in a mixture with another compound)
inactive: [1] 36.6% | [2] 22.9% | [3] 35.3% | [4] 45.6% | [5] 33.4% | [6] 50.2%

c1ccc(-c2nc3cc4ccccc4cc3nc2-c2ccccc2)cc1
inactive: [1] -17.4% | [2] -12.6% | [3] -4.9% | [4] -35.6% | [5] -25.9% | [6] -18.6%

CCC(SC(C)=O)C(=O)O (stereo unspecified)
inactive: [1] 13% | [2] -16.1% | [3] 2.65% | [4] 14.4% | [5] -2.05% | [6] 9.5%

COC(=O)CC1(C(=O)OC)OC(=O)c2ccccc2N1C (stereo unspecified)
inactive: [1] 8.2% | [2] 12% | [3] 19.9% | [4] -24.6% | [5] -8.35% | [6] 12.3%

O=Cc1cc2c(cc1Br)OCO2
inactive: [1] 39.7% | [2] 16.1% | [3] 22.3% | [4] 10.2% | [5] -25.6% | [6] 8.3%

C[C@]12CCC(=O)C=C1CC[C@@H]1[C@@H]2CC[C@]2(C)C(=O)NC(=O)C[C@@H]12
inactive: [1] -1.65% | [2] -15.8% | [3] 32.6% | [4] 24.9% | [5] -3% | [6] -16.9%

CN1CCc2sccc2C(c2ccccc2)O1 (stereo unspecified)
inactive: [1] 0.75% | [2] 16.1% | [3] -3.8% | [4] 0.65% | [5] 17.2% | [6] -3.4%

COC(=O)c1cnc2nc(N3CCOCC3)[nH]n2c1=O
inactive: [1] 8.3% | [2] -0.3% | [3] -1.25% | [4] 4.1% | [5] -4.7% | [6] -10.5%

COc1ccccc1NC(=O)C1=C(C)NC(C)=C(C(=O)Nc2ccccc2OC)C1c1ccc(N(C)C)cc1
inactive: [1] 50.2% | [2] 41.4% | [3] 61.4% | [4] 24.9% | [5] 46.2% | [6] 45%

C/C(=N\N)c1cnc(N)nc1C
inactive: [1] -2.75% | [2] 5.4% | [3] 7.65% | [4] -6.3% | [5] -11.7% | [6] -12.8%

O=c1ccc2ccc(O)cc2o1
inactive: [1] -1.45% | [2] -6.7% | [3] 0.9% | [4] 2.05% | [5] -4.65% | [6] -11.8%

COC1OCC(O)C(O)C1OC (stereo unspecified)
inactive: [1] -11% | [2] -13.4% | [3] -16.2% | [4] -25.1% | [5] -8.55% | [6] -19.1%

CC(=O)OCCn1c([N+](=O)[O-])cnc1/C=[N+](/C)[O-]
inactive: [1] 11.2% | [2] 16.9% | [3] 16.8% | [4] 1.9% | [5] 9.85% | [6] 33.3%

Nc1nc[n+](Cc2ccccc2)c2ncn(Cc3ccccc3)c12
inactive: [1] -5.6% | [2] -23.6% | [3] -11.2% | [4] -9.25% | [5] -14.7% | [6] 3.5%

Cn1cc(NC(=O)c2cc(NC(=O)CCCCCC(=O)Nc3cc(C(=O)Nc4cc(C(=O)NCCC(=N)N)n(C)c4)n(C)c3)cn2C)cc1C(=O)NCCC(=N)N
inactive: [1] -14.1% | [2] -14.9% | [3] -17.6% | [4] -1.35% | [5] -24.4% | [6] -3.6%

N#CC1=C(O)NC(O)=C(C#N)C12C(=O)Nc1ccccc12
inactive: [1] 4.1% | [2] 2.85% | [3] 2.05% | [4] 3.15% | [5] 13.2% | [6] 10.3%

CC(C)=Cc1cc(-c2cc(C=C(C)C)on2)no1
inactive: [1] 8.1% | [2] -7.05% | [3] 3.85% | [4] 1.15% | [5] -8% | [6] 4%

CCOC(=O)N[n+]1ccccc1
inactive: [1] 1.65% | [2] 8.2% | [3] 4.35% | [4] -3.4% | [5] 10.8% | [6] 8.1%

c1ccc([Si](c2ccccc2)(c2cccs2)c2cccs2)cc1
inactive: [1] -8.35% | [2] 6.35% | [3] 12.5% | [4] 7.85% | [5] 3.6% | [6] 26%

CCc1cc(Cl)c(O)c(Cl)c1
inactive: [1] 4.2% | [2] 18.2% | [3] 6.2% | [4] -0.15% | [5] 17.5% | [6] 19%

Nc1nc2c3nc(Nc4ccccc4)sc3nc(=O)n2c2sc(Nc3ccccc3)nc12
inactive: [1] 1.85% | [2] 1.65% | [3] 2.75% | [4] -4.15% | [5] -20.3% | [6] 2.6%

CCOC(=O)NC(C#N)=C(Cl)Cl
inactive: [1] 37.5% | [2] 47% | [3] 49% | [4] 14.1% | [5] 38.5% | [6] 43.6%

Cc1ccccc1OS(=O)(=O)c1ccc(Br)cc1
inactive: [1] -4.2% | [2] 13.8% | [3] -4.15% | [4] -107% | [5] 24.8% | [6] -15.8%

COc1cc(C)c(C(=O)/C=C/c2cc(OC)c(O)c(OC)c2)cc1O
inactive: [1] 55.7% | [2] 36.9% | [3] 39.6% | [4] 35.6% | [5] 46.2% | [6] 46.7%

Clc1ccc(Cl)c2c(Br)cncc12
inactive: [1] 37.4% | [2] 10.8% | [3] 12.9% | [4] 7.05% | [5] 17.5% | [6] 22.1%

N#CC(C(=N/O)/C(=N\O)C(C#N)c1ccccc1)c1ccccc1 (stereo unspecified)
inactive: [1] -3.35% | [2] -11.1% | [3] 2.55% | [4] -4% | [5] -5.75% | [6] 25.1%

CC(C)OC(=O)NC1CCC2CCCCC2C1 (stereo unspecified)
inactive: [1] 2.7% | [2] 11.5% | [3] -8.3% | [4] -19.9% | [5] 15.7% | [6] -4.75%

Cc1cc(N=Cc2c(CO)cnc(C)c2O)c(N=Cc2c(CO)cnc(C)c2O)cc1C.[Zn]
inactive: [1] 5.9% | [2] -8% | [3] 5.6% | [4] -3.15% | [5] -2.1% | [6] 0.9%

CC1(C)C2CC=C(/C=N\Nc3ccc([N+](=O)[O-])cc3[N+](=O)[O-])C1C2 (stereo unspecified)
inactive: [1] -1.5% | [2] 1.95% | [3] -2.3% | [4] -3.35% | [5] -11.6% | [6] -12.1%

CNC(=S)SSSC(=S)NC
inactive: [1] 13.1% | [2] -1.9% | [3] 1.8% | [4] 2.55% | [5] -10.3% | [6] 5.55%

C[N+](C)(Cn1nc(Cl)c2ccc([N+](=O)[O-])cc21)Cn1nc(Cl)c2ccc([N+](=O)[O-])cc21
inactive: [1] 43.6% | [2] -5% | [3] 18.8% | [4] 28.1% | [5] -0.25% | [6] 27.9%

O=C1C(=O)c2ccccc2C(O)=C1CN(CCO)CCO
inactive: [1] 10.8% | [2] 19.8% | [3] 24.2% | [4] -8.25% | [5] 23.4% | [6] 26.2%

CCNc1cc2oc(=O)cc(C)c2cc1C
inactive: [1] -30.7% | [2] -22.5% | [3] -11.4% | [4] 8.05% | [5] -19% | [6] -28.2%

CC(=O)OC1CC2CC1C1C=CCC21 (stereo unspecified)
inactive: [1] 10.3% | [2] 3.75% | [3] 19.8% | [4] 11.3% | [5] 6.5% | [6] 0.65%

C=COC(=O)N1CCCCC1
inactive: [1] -5.75% | [2] 15.8% | [3] 0.5% | [4] -13.7% | [5] -30.1% | [6] 27.4%

CC(=O)c1cc2c(cc1C(C)C)C(C)(C)C(C)CC2(C)C (stereo unspecified)
inactive: [1] -19.6% | [2] -19.2% | [3] 13.8% | [4] 29.4% | [5] -41.9% | [6] 17.4%

CC(C)(C)c1ccc(OCCOCCCl)c(Cl)c1
inactive: [1] 17.1% | [2] 15.4% | [3] 14.6% | [4] -19.9% | [5] 8.65% | [6] 15.2%

COc1cc2cc(C)c(C)cc2cc1OC
inactive: [1] -5.8% | [2] 13.7% | [3] -4% | [4] -22.9% | [5] -21.9% | [6] 5.65%

COc1ccc(C=O)c(C(=O)O)c1OC
inactive: [1] -7.7% | [2] -52.9% | [3] -2.8% | [4] 17.2% | [5] -20.2% | [6] -3.7%

CC1(c2ccccc2)CCN(C2CC2)CO1 (stereo unspecified)
inactive: [1] 34.6% | [2] 15.2% | [3] 51.6% | [4] 45.2% | [5] 48.5% | [6] -52%

Nc1ccc(-c2ccc(N=C(/C=N/O)NO)cc2)cc1
inactive: [1] -7.05% | [2] -4.25% | [3] 2.4% | [4] -46% | [5] 12.2% | [6] -2.15%
